# Measured values from the emibetuzumab library of Makowski et al. (2022).
# The other results are listed elsewhere or left out. No count for the full screen is at hand.
# B1: VH:VL chains; a variant is named by its letters at X, in order (parent)
# chain 1: QVQLVQSGAEVKKPGASVKVSCKASGYTFTDYXMHWVRQAPGQGLEWMGXVNPNXXXTTYNQKFEGRVTMTTDTSTSTAYMELRSLRSDDTAVYYCARXNXLDXWGQGTTVTVSS
# chain 2: DIQMTQSPSSLSASVGDRVTITCSVSSSVSSIYLHWYQQKPGKAPKLLIYSTSNLASGVPSRFSGSGSGTDFTLTISSLQPEDFATYYCQVYSGYPLTFGGGTKVEIK
# Variants of: B1
# Experiment: yeast display scFab, FACS + sequencing
# Details: with MET
# In short: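 Round-3 sorted and input populations from a heavy-chain CDR mutant scFab yeast library were deep sequenced in two replicates. Sorting used FACS on cells labelled for 3 h at room temperature with 1 nM HGFR-Fc and anti-Myc in PBSB with 1% milk, keeping the top 50% antigen-positive cells. Any sequence seen in both antigen-positive samples was called a binder, while one seen only in the input was called a non-binder.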
row,Variant,antigen binding call
1,VTAGDDGV,no binding
2,YGTAAFGF,no binding
3,VGGGAAGF,no binding
4,YKRGDAVF,binds
5,VKRGDDVV,no binding
6,YKRGSAGF,binds
7,YKRGSSGF,binds
8,YKKGAAGF,binds
9,YARADDVF,no binding
10,FGKGGFGY,no binding
11,YARADSGD,no binding
12,YAARASGF,no binding
13,YKRGDSGF,binds
14,YATEDSGF,binds
15,AGTKADVV chain 1 G108S,no binding
16,YKGKGSSY,binds
17,VKGKGDVY,no binding
18,YKTKGSSY,binds
19,DATGGSSY,no binding
20,VGTKGSSA,no binding
21,YKGKGSLY,binds
22,YRGKSSAD,binds
23,FRAKGSAD,binds
24,FRGKGSAD,binds
25,FKGKGSAD,binds

row,Variant,antigen binding call
1,YAGKTSAD,no binding
2,FKGRGSAA,binds
3,DAAGASVD,no binding
4,YTKGTSVA chain 1 E65K,no binding
5,DKEGGFGV,no binding
6,DEGGTDGS,no binding
7,SRATAYSD,no binding
8,YRGKGSAD,binds
9,VEGAADVD,no binding
10,VTGGGASF,no binding
11,YRKGGSVS,binds
12,YRKGSSVS,binds
13,YRTRSSVS,binds
14,YRKRGSVF,binds
15,DTKGDSVS,no binding
16,VEGTSSLD,no binding
17,FAATDSVS,no binding
18,YRGEGAVS,binds
19,FKGEGFGS,no binding
20,FRGEGSVS,binds
21,FRGEGAVS,binds
22,VGGTSALD,no binding
23,VRRRGALD,binds
24,VRRGGALD,binds
25,VRKRGALD,binds

row,Variant,antigen binding call
1,VKEKGALD,no binding
2,VEEEGALD,no binding
3,VTERSALD,no binding
4,ATGEADAS,no binding
5,DAEATSWV,no binding
6,DTGTGAGD,no binding
7,AEEKGSGD,no binding
8,VRTEDDVA,no binding
9,VKGKGASA,no binding
10,YATKGAWA,no binding
11,VRGKGASA,binds
12,VRTEDSWA,no binding
13,YRGKGAWA,binds
14,VRTEDAWA,binds
15,YKGKGAWA,binds
16,VARADSGV,no binding
17,VEAGDAAV,no binding
18,VRGGDDWA,no binding
19,VRGKGAWA,binds
20,YEGTGSWA,no binding
21,VEGGGAWA,no binding
22,YRGKSSWA,binds
23,YRGKGSWA,binds
24,YKGKGSWA,binds
25,DAARGDAA,no binding

row,Variant,antigen binding call
1,YRGTGAGV,binds
2,DTGTGAGV,no binding
3,YRGAGAGV,binds
4,YRGAGAWV,binds
5,VTGTGAGV,no binding
6,YRGAGSGV,binds
7,YETGNVWF,no binding
8,DKEGGAVV,no binding
9,DAGGGDWV,no binding
10,VTTRADVF,no binding
11,DGGRAFWF,no binding
12,VARKGVGV,no binding
13,YRGAGALV,binds
14,YTGTSDWV,no binding
15,YKRGSASV,binds
16,YTRGSAWV,no binding
17,VKEADAWV,no binding
18,YKRGSAWV,binds
19,YRRGSASV,binds
20,YKRRDAWV,no binding
21,YARADSSV,no binding
22,YRRGSSSV,binds
23,SKKGDFWV,no binding
24,VETEGDWD,no binding
25,VRAETDVY,no binding

row,Variant,antigen binding call
1,YRRGSSLV,binds
2,DAEGDAGD,no binding
3,VGGRGDGS,no binding
4,VKGRASAS,no binding
5,VKGRGAGS,binds
6,VKGGSFGS,no binding
7,VKGRGSGS,binds
8,VTEGGDVA,no binding
9,YTTGGDWA,no binding
10,DATGGSVD,no binding
11,DTGGDDGF,no binding
12,YARADDAS,no binding
13,VETGGAVA,no binding
14,VRRGGSAA,binds
15,VETGGAAA,no binding
16,VRRGGAAA,binds
17,VEGEDAAA,no binding
18,VRTGGAAA,binds
19,VEGGGDWA,no binding
20,VEGAASWF,no binding
21,SRKGAASD,no binding
22,YRKGSASD,binds
23,YRKGAASD,binds
24,VRAGDALV,no binding
25,VRARGALV,binds

row,Variant,antigen binding call
1,YRAKSALV,binds
2,YTAGSALV,no binding
3,YRARGALV,binds
4,VEAGDALV,no binding
5,VGGTGDVF,no binding
6,DGGADVGA,no binding
7,DKGTDVGA,no binding
8,FRRGSSGD,binds
9,FRRGSSGS,binds
10,FARGASGV,no binding
11,FRRGGSGS,binds
12,FRRGGSGV,binds
13,DAGAAAGD,no binding
14,DKREADVA,no binding
15,FKKGSSAA,binds
16,VKRGSSAA,binds
17,FKGEDAVA,no binding
18,FKKGSFGA,no binding
19,FKKGSAVA,binds
20,FRAGGSAA,binds
21,FEEEGSAA,no binding
22,FKGEGDAA,no binding
23,ATTKSDAA,no binding
24,SREAADWV,no binding
25,DAGGGDVA,no binding

row,Variant,antigen binding call
1,DARENAGY,no binding
2,DEGTGALA,no binding
3,FRRGSSAA,binds
4,FGRGSSWA,no binding
5,FRRGGSAA,binds
6,FKRGSSAA,binds
7,FRRGDSAA,binds
8,FKRKNSAA,no binding
9,DGERTAGV,no binding
10,VREEGDGA,no binding
11,VTTGGDGV,no binding
12,YTAGSDWY,no binding
13,DRAGDDWY,no binding
14,YRAGGDWY,binds
15,YRARGAWY,binds
16,YRAGGYWY,binds
17,YRAGGAWY,binds
18,DGGTSYSV,no binding
19,SKEAGYSV,no binding
20,VTGEDDAV,no binding
21,ATGANSLD,no binding
22,YEKGGDVY,no binding
23,YRKGGAWY,binds
24,YRAKGAWY,binds
25,DGGTNDVD,no binding

row,Variant,antigen binding call
1,DTKAASWV,no binding
2,VKGRADSF,no binding
3,YKKGSSLF,binds
4,YKERGDVF,no binding
5,VKKGSSLF,binds
6,VKKESSGF,no binding
7,YRKGGAWV,binds
8,YRKEAAWV,binds
9,YRTADDWV,no binding
10,SAEGGSSA,no binding
11,FGAKTASF,no binding
12,VRGGSDVA,no binding
13,YRAGDDVA,binds
14,YAAGGDVA,no binding
15,YTAGSDVA,no binding
16,YRAAGDVA,binds
17,YRGGSDVA,binds
18,VRAGDDVA,no binding
19,DRGRSDVA,no binding
20,YRAETDVA,no binding
21,DAGGGAAV,no binding
22,AGGGNDWV,no binding
23,VAAKNDGA,no binding
24,VAKENAVA,no binding
25,YRKGSSLF,binds

row,Variant,antigen binding call
1,YGKGTSGF,no binding
2,YRKGSSGF,binds
3,YETTDSWV,no binding
4,YRGASSWV,binds
5,YRGGASWV,binds
6,YTKAASWV,no binding
7,YTRGASWV,no binding
8,YAEATDLY,no binding
9,VTEGDSGV,no binding
10,VTTGSASF,no binding
11,DTEEGDWV,no binding
12,YTGTSASD,no binding
13,YRGEGASD,binds
14,YRRGSASD,binds
15,YRRGSAVD,binds
16,DRRGDASD,no binding
17,YRRGDASD,binds
